# Activity calls are given as the source filed them. Rule for the calls: active = hit-call score of the fitted dose curve at least 0.9, where 1 is the maximum; inactive = score below 0.9.
# What was measured:
# [1] = ATG_CRE_CIS: Attagene CIS-FACTORIAL HepG2 Assay for human cAMP Responsive Element (CRE) binding protein 3 (AID 2282926); conditions: HepG2 CRE cis-reporter, Attagene multiplexed mRNA; actives raise or lower the signal
# Method in brief: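 Transfected HepG2 were treated for 24 hours, then RNA was extracted and reporter cDNA amplified with sequence-specific primers. Labelled fragments were separated by capillary electrophoresis, and the CRE signal was fitted bidirectionally with DMSO as baseline.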
# [2] = biological target: CCAAT/enhancer-binding protein beta (Homo sapiens) (UniProt P17676); experiment: ATG_C_EBP_CIS: Attagene CIS-FACTORIAL HepG2 Assay for human CCAAT/Enhancer Binding Protein (C/EBP) beta (AID 2282927); conditions: HepG2 Attagene cis-factorial transcription factor reporter; actives raise or lower the signal
# Chain of CCAAT/enhancer-binding protein beta (Homo sapiens) (P17676 whole entry, looked up): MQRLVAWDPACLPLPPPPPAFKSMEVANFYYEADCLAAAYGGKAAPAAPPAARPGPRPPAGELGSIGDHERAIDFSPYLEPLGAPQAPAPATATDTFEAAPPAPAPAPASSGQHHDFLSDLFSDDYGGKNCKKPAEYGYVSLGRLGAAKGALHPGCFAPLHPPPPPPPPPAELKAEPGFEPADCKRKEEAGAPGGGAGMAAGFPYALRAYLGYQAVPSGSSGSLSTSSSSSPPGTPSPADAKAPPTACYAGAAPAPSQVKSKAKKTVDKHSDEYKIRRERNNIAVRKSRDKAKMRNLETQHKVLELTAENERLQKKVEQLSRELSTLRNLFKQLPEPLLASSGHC
# Method in brief: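 Following a 24 h incubation with test chemical, transfected HepG2 cells yielded RNA whose reporter transcripts were quantified by RT-PCR and fluorescent capillary electrophoresis, with DMSO serving as baseline for bidirectional fitting.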
# [3] = ATG_CMV_CIS: Attagene CIS-FACTORIAL HepG2 Assay for human CMV (Internal Marker) (AID 2282928); conditions: HepG2 CMV promoter reporter, transcription factor profiling; actives raise or lower the signal;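 note: endpoint acts as a background internal control marker rather than a target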
# Method in brief: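 Cell system: HepG2, transiently transfected multiple reporter units under cis promoters. Exposure: 24 h. Detection: RT-PCR, FAM labeling, HpaI digestion, capillary electrophoresis. Analysis: bidirectional, DMSO baseline.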
# [4] = ATG_DR4_LXR_CIS: Attagene CIS-FACTORIAL HepG2 Assay for human Liver X Receptor (LXR), DR4 submotif (AID 2282929); conditions: HepG2 Attagene DR4 cis-reporter, mRNA transcription; actives raise or lower the signal
# Method in brief: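 Fluorescence intensity of labelled reporter cDNA fragments, separated by capillary electrophoresis, gives the signal. HepG2 cells bearing cis-regulated reporter constructs were treated 24 h; activity fitted bidirectionally relative to DMSO negative control.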
# [5] = biological target: Aryl hydrocarbon receptor (Homo sapiens) (UniProt P35869); experiment: ATG_Ahr_CIS: Attagene CIS-FACTORIAL HepG2 Assay for human Aryl Hydrocarbon Receptor (Ahr) (AID 2282930); conditions: HepG2 AhR cis-factorial reporter transcription; actives raise or lower the signal
# Chain of Aryl hydrocarbon receptor (Homo sapiens) (P35869 whole entry, looked up): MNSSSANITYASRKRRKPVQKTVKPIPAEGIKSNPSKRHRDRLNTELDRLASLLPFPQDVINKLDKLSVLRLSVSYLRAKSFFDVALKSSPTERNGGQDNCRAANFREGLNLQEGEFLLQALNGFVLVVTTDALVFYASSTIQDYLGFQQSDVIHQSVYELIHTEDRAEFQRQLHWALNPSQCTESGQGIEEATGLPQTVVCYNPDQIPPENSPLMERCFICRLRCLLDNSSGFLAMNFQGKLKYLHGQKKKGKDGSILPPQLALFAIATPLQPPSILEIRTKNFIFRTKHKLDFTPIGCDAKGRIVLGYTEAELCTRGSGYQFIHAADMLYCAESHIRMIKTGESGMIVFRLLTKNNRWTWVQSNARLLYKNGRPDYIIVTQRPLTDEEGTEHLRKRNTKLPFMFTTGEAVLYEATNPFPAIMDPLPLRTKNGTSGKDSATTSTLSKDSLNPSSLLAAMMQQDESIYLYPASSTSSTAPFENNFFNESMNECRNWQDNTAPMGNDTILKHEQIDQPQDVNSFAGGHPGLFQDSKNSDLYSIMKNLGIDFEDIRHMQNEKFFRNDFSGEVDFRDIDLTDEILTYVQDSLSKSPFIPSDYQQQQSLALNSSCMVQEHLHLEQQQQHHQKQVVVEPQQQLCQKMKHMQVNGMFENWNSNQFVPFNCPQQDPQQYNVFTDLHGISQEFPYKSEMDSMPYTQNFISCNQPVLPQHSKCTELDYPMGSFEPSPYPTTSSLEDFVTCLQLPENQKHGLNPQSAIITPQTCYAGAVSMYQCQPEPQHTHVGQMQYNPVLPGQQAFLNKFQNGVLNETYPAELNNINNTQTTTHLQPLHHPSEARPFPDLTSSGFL
# Method in brief: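 Values derive from bidirectional fitting against DMSO negative control. Underlying signal: cis-element reporter mRNA in transiently transfected HepG2, harvested 24 h post-dose and measured by RT-PCR plus capillary electrophoresis.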
# [6] = ATG_AP_1_CIS: Attagene CIS-FACTORIAL HepG2 Assay for human Activator Protein 1 (AP-1) (AID 2282931); conditions: HepG2 Attagene cis-factorial AP-1 reporter mRNA; actives raise or lower the signal
# Method in brief: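 Multiplexed HepG2 reporter assay, 24 h dosing. mRNA induction detected by RT-PCR plus capillary electrophoresis. Activity fitted in both directions against DMSO.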
# [7] = ATG_AP_2_CIS: Attagene CIS-FACTORIAL HepG2 Assay for human Activator Protein 2 (AP-2) (AID 2282932); conditions: HepG2 AP-2 cis-reporter, Attagene transcription factor profiling; actives raise or lower the signal
# Method in brief: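 Bidirectional curve fitting against DMSO was applied to reporter mRNA signals from HepG2 cells 24 h after dosing. Cis-promoter reporter units, transiently transfected, were read by RT-PCR plus capillary electrophoresis.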
# [8] = ATG_BRE_CIS: Attagene CIS-FACTORIAL HepG2 Assay for human Bone Morphogenetic Protein (BMP) Response Element (BRE) (AID 2282933); conditions: HepG2 BMP response element reporter, Attagene transcription factor profiling; actives raise or lower the signal
# Method in brief: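 Multiplexed cis-reporter assay, HepG2, 24 h exposure. mRNA from reporter units quantified via RT-PCR/CE; DMSO baseline; bidirectional curve fit.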
# [9] = biological target: Transcription factor E2F1 (Homo sapiens) (UniProt Q01094); experiment: ATG_E2F_CIS: Attagene CIS-FACTORIAL HepG2 Assay for human E2F Transcription Factor 1 (AID 2282935); conditions: HepG2 Attagene cis-reporter, E2F reporter RNA transcripts; actives raise or lower the signal
# Chain of Transcription factor E2F1 (Homo sapiens) (Q01094 whole entry, looked up): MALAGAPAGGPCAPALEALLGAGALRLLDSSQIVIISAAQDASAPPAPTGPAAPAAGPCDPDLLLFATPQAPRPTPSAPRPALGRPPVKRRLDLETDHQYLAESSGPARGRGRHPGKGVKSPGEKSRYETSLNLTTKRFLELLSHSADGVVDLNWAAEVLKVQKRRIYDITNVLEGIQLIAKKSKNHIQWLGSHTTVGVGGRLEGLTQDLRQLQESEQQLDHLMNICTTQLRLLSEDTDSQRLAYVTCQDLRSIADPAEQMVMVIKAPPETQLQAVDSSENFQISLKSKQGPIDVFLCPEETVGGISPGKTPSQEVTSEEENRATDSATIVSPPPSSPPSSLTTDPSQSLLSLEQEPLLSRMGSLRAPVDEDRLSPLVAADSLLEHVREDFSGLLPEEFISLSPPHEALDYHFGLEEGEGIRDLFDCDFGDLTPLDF
# Method in brief: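 Multiplexed cis-reporter assay: HepG2, transient transfection, 24 h dosing, mRNA quantitation by labeled RT-PCR and CE.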
# [10] = ATG_E_Box_CIS: Attagene CIS-FACTORIAL HepG2 Assay for human Enhancer Box (E-box) (AID 2282936); conditions: HepG2 E-box cis-reporter transcription, actives raise or lower the signal
# Method in brief: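 Multiplexed CIS reporter system in transiently transfected HepG2 cells measures native transcription factor activity. Reporter RNA after 24 h exposure is profiled by RT-PCR-capillary electrophoresis.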
# [11] = ATG_M_61_CIS: Attagene CIS-FACTORIAL HepG2 Assay for M61 Transcription Factor (Internal Marker) (AID 2282937); conditions: HepG2 Attagene CIS-FACTORIAL M61 internal marker reporter; actives raise or lower the signal
# Method in brief: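 Endogenous transcription factor activity in HepG2 is read through transiently transfected cis-element reporter units. After 24 h dosing, RNA undergoes reverse transcription, PCR and primer extension with 6-FAM before capillary electrophoresis; DMSO-referenced bidirectional fit.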
# [12] = ATG_EGR_CIS: Attagene CIS-FACTORIAL HepG2 Assay for human Early Growth Response 1 (EGR1) (AID 2282938); conditions: HepG2 Attagene CIS-FACTORIAL EGR reporter mRNA; actives raise or lower the signal
# Method in brief: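 Activity is taken as induction or loss of reporter mRNA versus DMSO, fitted bidirectionally. Transcripts from cis-regulated reporter units in transiently transfected HepG2 were measured after 24 h by RT-PCR with capillary electrophoresis.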
# [13] = ATG_M_19_CIS: Attagene CIS-FACTORIAL HepG2 Assay for M19 Transcription Factor (Internal Marker) (AID 2282939); conditions: HepG2 Attagene CIS-FACTORIAL M19 internal marker reporter; actives raise or lower the signal
# Method in brief: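 Signals come from fluorescence of labelled reporter-specific PCR fragments resolved by capillary electrophoresis, following 24 h treatment of HepG2 cells transfected with cis-promoter reporter units; activity was fitted in both directions relative to DMSO.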
# [14] = ATG_ERE_CIS: Attagene CIS-FACTORIAL HepG2 Assay for Estrogen Response Element (ERE) (AID 2282940); conditions: HepG2 ERE cis-reporter, Attagene RNA transcript; actives raise or lower the signal
# Method in brief: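 Fluorescence of capillary-separated, FAM-labelled reporter cDNA fragments indicates reporter mRNA levels in HepG2 cells exposed to chemicals for 24 h. Transient transfection with cis-regulated units; data fitted in both directions against DMSO.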
# [15] = ATG_Ets_CIS: Attagene CIS-FACTORIAL HepG2 Assay for human Erythroblast Transformation Specific (ETS) (AID 2282941); conditions: HepG2 ETS cis-reporter transcription, actives raise or lower the signal
# Method in brief: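 After transient cis-reporter transfection, HepG2 cells receive test chemical for 24 h. Reporter mRNA levels, measured by RT-PCR and capillary electrophoresis fluorescence, are analysed bidirectionally relative to the DMSO baseline.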
# [16] = ATG_FoxO_CIS: Attagene CIS-FACTORIAL HepG2 Assay for human Forkhead box O (FoxO) (AID 2282943); conditions: HepG2 Attagene cis-reporter, FoxO element, mRNA; actives raise or lower the signal
# Method in brief: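 Values reflect reporter mRNA induction or loss in HepG2 cells 24 h post-dosing, fitted bidirectionally with DMSO as negative control and baseline. Detection used RT-PCR and fluorescence capillary electrophoresis.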
# [17] = ATG_GATA_CIS: Attagene CIS-FACTORIAL HepG2 Assay for human GATA Binding Protein (AID 2282944); conditions: HepG2 GATA cis-element reporter, Attagene multiplex mRNA; actives raise or lower the signal
# Method in brief: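 After transfecting HepG2 cells with multiple cis-regulated reporter units, chemicals are dosed for 24 h; isolated RNA undergoes RT-PCR and fluorescent labeling before capillary electrophoresis, with activity expressed against DMSO.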
# [18] = ATG_GLI_CIS: Attagene CIS-FACTORIAL HepG2 Assay for human Zinc Finger Protein GLI1 (AID 2282945); conditions: HepG2, Attagene cis-factorial reporter mRNA, GLI element; actives raise or lower the signal
# Method in brief: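 HepG2 cells transiently transfected with cis-promoter multiplexed reporter units report endogenous transcription factor activity. After 24 h chemical exposure, reporter mRNA was quantified by RT-PCR, 6-FAM labelling, HpaI digestion and capillary electrophoresis, with bidirectional fitting against DMSO.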
# [19] = biological target: Hepatocyte nuclear factor 3-beta (Homo sapiens) (UniProt Q9Y261); experiment: ATG_FoxA2_CIS: Attagene CIS-FACTORIAL HepG2 Assay for human Forkhead box A2 (FOXA2) (AID 2282942); conditions: HepG2 cis-reporter transcription factor activity, 24 h; actives raise or lower the signal
# Chain of Hepatocyte nuclear factor 3-beta (Homo sapiens) (Q9Y261 whole entry, looked up): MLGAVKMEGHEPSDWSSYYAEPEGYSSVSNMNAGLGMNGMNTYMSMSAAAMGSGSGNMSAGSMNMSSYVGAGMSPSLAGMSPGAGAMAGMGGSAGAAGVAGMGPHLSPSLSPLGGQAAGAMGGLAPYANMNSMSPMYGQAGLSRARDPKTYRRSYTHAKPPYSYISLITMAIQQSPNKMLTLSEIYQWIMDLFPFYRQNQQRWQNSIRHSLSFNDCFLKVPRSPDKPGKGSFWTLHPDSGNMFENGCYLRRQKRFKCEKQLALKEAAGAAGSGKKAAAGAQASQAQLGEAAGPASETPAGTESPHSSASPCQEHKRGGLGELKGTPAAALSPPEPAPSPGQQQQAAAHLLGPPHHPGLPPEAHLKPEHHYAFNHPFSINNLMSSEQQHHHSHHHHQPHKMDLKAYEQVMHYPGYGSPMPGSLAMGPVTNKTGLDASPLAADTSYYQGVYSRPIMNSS
# Method in brief: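 Reporter transcript induction is measured by fluorescence after capillary electrophoresis of RT-PCR products from HepG2 cells exposed 24 h. Cis-regulated reporter units report endogenous factor activity; curves fitted both directions against DMSO.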
# [20] = biological target: Retinoic acid receptor alpha (Homo sapiens) (UniProt P10276); experiment: ATG_DR5_RAR_CIS: Attagene CIS-FACTORIAL HepG2 Assay for human Retinoic Acid Receptor Alpha (RARE), DR5 submotif (AID 2282934); conditions: HepG2 Attagene cis-factorial RARE DR5 reporter, mRNA; actives raise or lower the signal
# Chain of Retinoic acid receptor alpha (Homo sapiens) (P10276 whole entry, looked up): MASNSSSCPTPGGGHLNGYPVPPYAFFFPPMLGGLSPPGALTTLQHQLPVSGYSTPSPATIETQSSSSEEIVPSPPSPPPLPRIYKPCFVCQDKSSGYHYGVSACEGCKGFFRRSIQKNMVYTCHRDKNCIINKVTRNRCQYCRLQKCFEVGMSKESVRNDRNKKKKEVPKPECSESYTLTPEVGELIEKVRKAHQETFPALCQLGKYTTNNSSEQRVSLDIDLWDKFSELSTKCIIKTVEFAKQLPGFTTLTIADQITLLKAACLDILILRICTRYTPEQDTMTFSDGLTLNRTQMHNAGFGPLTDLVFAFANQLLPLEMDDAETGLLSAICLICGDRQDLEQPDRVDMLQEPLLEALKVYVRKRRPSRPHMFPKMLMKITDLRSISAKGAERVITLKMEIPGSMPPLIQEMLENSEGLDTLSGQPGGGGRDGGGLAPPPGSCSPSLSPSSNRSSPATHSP
# Method in brief: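 Endpoint fitted in both directions relative to DMSO as negative control. It reflects DR5 cis-element reporter mRNA induction in transiently transfected HepG2 cells, measured 24 h after dosing through RT-PCR and fluorescent capillary electrophoresis.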
smiles,measurement,setting,value
CC1(C)CCC(C)(C)c2cc(C(=O)Nc3ccc(C(=O)O)cc3)ccc21,outcome,[1],inactive
same,outcome,[2],inactive
same,outcome,[3],inactive
same,AC50,[4],27.6 µM (active)
same,outcome,[5],inactive
same,outcome,[6],inactive
same,AC50,[7],66.6 µM (active)
same,outcome,[8],inactive
same,outcome,[9],inactive
same,outcome,[10],inactive
same,outcome,[11],inactive
same,AC50,[12],63 µM (active)
same,outcome,[13],inactive
same,outcome,[14],inactive
same,outcome,[15],inactive
same,outcome,[16],inactive
same,outcome,[17],inactive
same,outcome,[18],inactive
COc1ccc(OC)c(OC)c1,outcome,[1],inactive
same,outcome,[2],inactive
same,outcome,[3],inactive
same,outcome,[4],inactive
same,outcome,[5],inactive
same,outcome,[6],inactive
same,outcome,[7],inactive
same,outcome,[8],inactive
same,outcome,[9],inactive
same,outcome,[10],inactive
same,outcome,[11],inactive
same,outcome,[12],inactive
same,outcome,[13],inactive
same,outcome,[14],inactive
same,outcome,[15],inactive
same,outcome,[19],inactive
same,outcome,[16],inactive
same,outcome,[17],inactive
same,outcome,[18],inactive
CC1=CCC2C(C1)C2(C)C (stereo not drawn),outcome,[1],inactive
same,outcome,[2],inactive
same,outcome,[3],inactive
same,outcome,[4],inactive
same,outcome,[5],inactive
same,outcome,[6],inactive
same,outcome,[7],inactive
same,outcome,[8],inactive
same,outcome,[9],inactive
same,outcome,[10],inactive
same,outcome,[11],inactive
same,outcome,[12],inactive
same,outcome,[13],inactive
same,AC50,[14],82 µM (active)
same,outcome,[15],inactive
same,outcome,[19],inactive
same,outcome,[16],inactive
same,outcome,[18],inactive
CCCCCCOC(=O)CCCCC,outcome,[1],inactive
same,outcome,[2],inactive
same,outcome,[3],inactive
same,outcome,[4],inactive
same,outcome,[5],inactive
same,outcome,[6],inactive
same,outcome,[7],inactive
same,outcome,[8],inactive
same,outcome,[20],inactive
same,outcome,[10],inactive
same,outcome,[11],inactive
same,outcome,[12],inactive
same,outcome,[13],inactive
same,outcome,[15],inactive
same,outcome,[16],inactive
same,outcome,[17],inactive
same,outcome,[18],inactive
CCCCCCCCCC=O,outcome,[1],inactive
same,outcome,[2],inactive
same,outcome,[3],inactive
same,outcome,[4],inactive
same,outcome,[5],inactive
same,outcome,[6],inactive
same,outcome,[7],inactive
same,outcome,[8],inactive
same,outcome,[9],inactive
same,outcome,[10],inactive
same,outcome,[11],inactive
same,outcome,[12],inactive
same,outcome,[13],inactive
same,outcome,[14],inactive
same,outcome,[15],inactive
same,outcome,[19],inactive
same,outcome,[16],inactive
same,outcome,[17],inactive
same,outcome,[18],inactive
Clc1ccc2c(c1)C(N1CCNCC1)=Nc1ccccc1O2,outcome,[1],inactive
same,AC50,[2],51 µM (active)
same,outcome,[3],inactive
same,outcome,[4],inactive
same,AC50,[5],41.1 µM (active)
same,outcome,[6],inactive
same,outcome,[7],inactive
same,outcome,[8],inactive
same,outcome,[9],inactive
same,outcome,[10],inactive
same,outcome,[11],inactive
same,AC50,[12],26.6 µM (active)
same,outcome,[13],inactive
same,outcome,[14],inactive
same,outcome,[15],inactive
same,outcome,[19],inactive
same,outcome,[16],inactive
same,outcome,[17],inactive
same,outcome,[18],inactive
CC1COc2ccccc2N1C(=O)C(Cl)Cl (stereo not drawn),outcome,[1],inactive
same,outcome,[2],inactive
same,outcome,[3],inactive
same,outcome,[4],inactive
same,outcome,[5],inactive
same,AC50,[6],27.4 µM (active)
same,outcome,[7],inactive
same,outcome,[8],inactive
same,outcome,[9],inactive
same,outcome,[10],inactive
same,outcome,[11],inactive
same,AC50,[12],41.1 µM (active)
same,outcome,[13],inactive
same,outcome,[14],inactive
same,outcome,[15],inactive
same,outcome,[19],inactive
same,AC50,[16],21 µM (active)
same,outcome,[17],inactive
same,outcome,[18],inactive
NC(=O)c1ccccc1Cl,AC50,[1],61.2 µM (active)
same,outcome,[2],inactive
same,outcome,[3],inactive
same,outcome,[4],inactive
same,outcome,[5],inactive
same,AC50,[6],27 µM (active)
same,AC50,[7],76.4 µM (active)
same,outcome,[8],inactive
same,outcome,[9],inactive
same,AC50,[10],61.1 µM (active)
same,outcome,[11],inactive
same,AC50,[12],67.2 µM (active)
same,outcome,[13],inactive
same,outcome,[14],inactive
same,outcome,[15],inactive
same,outcome,[19],inactive
same,outcome,[16],inactive
same,outcome,[17],inactive
same,AC50,[18],139 µM (active)

# Source: PubChem BioAssay (EPA / NIEHS)
